Bioassay records deposited in PubChem by several laboratories.
Compounds with a hit are over-represented: about 2.8% of the library has one in this group of screens.
ERa SRC1 inh: ER-alpha (human) coactivator binding inhibition. inhibition, % at 25.6 µM. TR-FRET ER-alpha LBD / SRC-1 peptide, estradiol-bound. AID 629. actives 1.7% (n = 86,000); in the data active = inhibition above about 50%;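 note: 0% = receptor plus peptide control and 100% = peptide only without receptor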
Smad3 FoxH1 inh: Smad3 (human) transcription factor binding inhibition; inhibition, % at 25 µM; AID 630; actives 0.29% (n = 88,000); TR-FRET Smad3/Dy647-FoxH1 peptide binding, europium anti-His;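 active = compounds that reduce the energy-transfer binding signal between the protein and its labelled peptide by more than half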;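 note: 0% = Smad3 plus labelled peptide maximal FRET and 100% = peptide-only background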
ERa SRC1 pot: ER-alpha (human) coactivator binding potentiation. TR-FRET ERalpha-LBD/SRC-Cy5 coactivator binding, 2 h; 100 = basal binding, no effect. coactivator binding (% of control), % at 25.6 µM. actives 1.3% (n = 86,000); in the data active = activity above about 200%;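 note: binding measured in presence of low estradiol as agonist stimulus; 0% = peptide alone without receptor and 100% = receptor with peptide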
ERb coact inh: blocks coactivator binding to human estrogen receptor beta. actives 1.3% (n = 86,000). TR-FRET ER-beta LBD / SRC1-Cy5 peptide binding; receptor agonist-loaded with 1 µM estradiol. Q92731. inhibition, % at 25.6 µM;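 active = compounds whose percent inhibition of the receptor-coactivator binding signal exceeds about 50% in the single-dose screen, limit read from the data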;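 note: 0% = receptor plus peptide wells without compound and 100% = peptide-only wells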
Target sequence (Q92731 whole entry, looked up, the tested form may be a part): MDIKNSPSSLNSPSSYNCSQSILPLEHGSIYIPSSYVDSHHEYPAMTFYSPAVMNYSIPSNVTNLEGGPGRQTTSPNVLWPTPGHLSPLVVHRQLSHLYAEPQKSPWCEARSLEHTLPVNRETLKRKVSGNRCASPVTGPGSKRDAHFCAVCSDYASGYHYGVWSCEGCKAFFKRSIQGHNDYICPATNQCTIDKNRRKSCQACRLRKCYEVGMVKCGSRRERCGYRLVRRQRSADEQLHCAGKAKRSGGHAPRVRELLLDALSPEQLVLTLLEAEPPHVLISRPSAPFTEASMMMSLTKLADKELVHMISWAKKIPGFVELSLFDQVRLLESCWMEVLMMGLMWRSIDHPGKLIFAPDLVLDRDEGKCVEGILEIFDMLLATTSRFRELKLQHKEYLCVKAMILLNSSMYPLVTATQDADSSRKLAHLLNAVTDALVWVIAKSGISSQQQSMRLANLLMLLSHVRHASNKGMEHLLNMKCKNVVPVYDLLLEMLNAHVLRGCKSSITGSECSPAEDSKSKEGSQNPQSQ
MRP resist rev: compounds reversing MRP-mediated drug resistance; differential viability (reversal), % at 10 µM; actives 0.04% (n = 85,000); H69AR cells + 2 uM doxorubicin, CellTiter-Glo, 72 h; AID 602;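 active = viability drop by adding the cancer drug above about 55%, with treated viability meeting a 40% cutoff, limit read from the data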;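 note: viability without doxorubicin minus viability with 2 µM doxorubicin for each compound; larger differential means the compound sensitizes cells more to doxorubicin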
MRP1 act: activates MRP-1; AID 799; actives 0.61% (n = 140,000); H69AR cells + doxorubicin, viability rescue, CellTiter-Glo; viability increase, % at 10 µM;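 active = viability gain under doxorubicin at or above a set limit, the compound median plus 3 SD, cut at about 4.7% in these data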;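 note: MRP-1 overexpressing cells given doxorubicin 25 µM after compound pretreatment; 18-22 h compound pretreatment then 72 h with doxorubicin before readout; 0% = doxorubicin-only wells and 100% = vehicle-treated cells without doxorubicin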
The depositor's hits bear a star; nt = no result shown; [ ] = remark or other dose.

SMILES	ERa SRC1 inh	Smad3 FoxH1 inh	ERa SRC1 pot	ERb coact inh	MRP resist rev	MRP1 act
c1ccc(CNc2nc3ccccc3n3cnnc23)cc1	4	5	238*[fluorescence artefact?]	7	9	0
NCCC1([N+](=O)[O-])CCNCC1	nt	16	nt	nt	nt	nt
CCCSC1=N/C(=C\C=C\c2ccco2)C(=O)S1	75*[fluorescence artefact?]	3	62	63*	-10	-2
Cc1c(Cl)c(S(N)(=O)=O)cc(S(N)(=O)=O)c1NC(=O)c1ccc(Cl)cc1	nt	15	nt	nt	nt	nt
Cc1ccc(-c2noc(CCC(=O)Nc3ccc(C)cn3)n2)cc1	5	11	253*	2	-12	-3
O=C(Cn1nnc(-c2ccccc2NC(=O)c2ccco2)n1)NC1CCCCC1	47	-14	288*[fluorescence artefact?]	21	-15	-2
N#Cc1nc(-c2ccc(OCc3ccccc3)cc2)oc1NCCN1CCOCC1	11	7	235*[fluorescence artefact?]	8	-3	-2
COC(=O)c1cn(CC(=O)NC2CCCCCC2)c2ccccc12	12	-2	117	3	-26	-1
CC(C)(C)SCCNC(=O)Nc1ccccc1	nt	nt	nt	nt	nt	-2
CCOC(=O)c1c(C)[nH]c(C)c1C(=O)COc1ccc(NC(=O)c2ccco2)cc1	45	5	47	54*[fluorescence artefact?]	6	-4
O=C(O)NCC1CCCCC1 (tested in a mixture with another compound)	nt	4	nt	nt	nt	nt
COc1cc(OC)cc(-n2c3nc4ccccc4nc3c3c(=O)n(CC4CCCO4)cnc32)c1 (stereo not given)	57*[fluorescence artefact?]	25	124	48	-27	nt
O=C(O)CCCNc1cc(N2CCC3(CC2)OCCO3)c2noc3c2c1C(=O)c1ccccc1-3	27	98*[fluorescence artefact?]	41	88*[fluorescence artefact?]	-12	-4
CCOc1ncccc1C(=O)OCc1cc(=O)oc2c(C)c(C)ccc12	48	-27	287*[fluorescence artefact?]	44	-20	-2
CCCCC[C@@H](O)[C@@H]1C(=O)O[C@@H](C)[C@@H](O)C=C/C=C\C=CC=C/C=C(/C)[C@H](O)C[C@H](O)C[C@H](O)C[C@H](O)C[C@H](O)C[C@H](O)C[C@@H]1O	nt	2	nt	nt	nt	nt
CSc1nc(N2CCN(CCO)CC2)c2sc3nc(-c4ccco4)c4c(c3c2n1)CCC4	57*	-19	65	24	-5	nt
CCS(=O)(=O)N1CCC(C(=O)N2CCc3ccccc3C2)CC1	9	1	245*[fluorescence artefact?]	-9	-4	-3
O=S(=O)(c1ccc2oc(-c3ccncc3)nc2c1)c1ccc2oc(-c3ccncc3)nc2c1	10	22	237*[fluorescence artefact?]	51*[fluorescence artefact?]	-17	nt
Cc1occc1C(=O)NCc1cccc(CNC(=O)c2ccoc2C)c1	65*	9	131	-8	5	-1
Cc1nn(Cc2c(F)c(F)c(F)c(F)c2F)c(C)c1NC(=O)c1ccc(COc2ccccc2Cl)o1	nt	nt	nt	nt	nt	2
O=C(CN1C(=O)S/C(=C\c2ccc(Cl)cc2)C1=O)NNC(=O)c1ccccc1O	nt	nt	nt	nt	nt	7.7*
COc1ccc(NC(=O)c2ccco2)cc1NC(=O)c1ccc(Br)o1	-4	1	104	-1	-25	0
COc1ccc(Br)cc1/C(C)=N/NC1=NCCN1	32	4	97	-4	-25	-2
CC1CCN(C(=O)CSc2nc3cccnc3n2C)CC1	16	3	86	2	-9	-1
Cc1cccc(NC(=O)c2sc3nc(-c4ccc(F)cc4)cn3c2C)n1	-10	-340	839*[fluorescence artefact?]	-15	-10	-2
SMILES	ERa SRC1 inh	Smad3 FoxH1 inh	ERa SRC1 pot	ERb coact inh	MRP resist rev	MRP1 act
C/C(=N\O)c1cccc[n+]1Cc1ccccc1	nt	-5	nt	nt	nt	nt
Cn1c(SCc2c(Cl)cccc2Cl)nc(C(F)(F)F)cc1=O	nt	nt	nt	nt	nt	-1
Cc1cc(NC(=O)c2oc3ccccc3c2C)ccc1-n1cnnn1	65*[fluorescence artefact?]	6	131	50*[fluorescence artefact?]	-37	0
C[N+](C)(N)CCC[N+](C)(C)N	nt	10	nt	nt	nt	nt
Cc1ccc(S(=O)(=O)c2cc3c(=O)n4ccccc4nc3n(Cc3ccco3)c2=N)cc1	47	9	83	63*[fluorescence artefact?]	-14	0
c1ccc(-c2cc(-c3cc(-c4ccccn4)[nH]n3)n[nH]2)nc1	nt	7	nt	nt	nt	nt
COc1cccc(CNC(=O)CCNC(=O)Cn2ccc3ccccc3c2=O)c1	nt	nt	nt	nt	nt	-1
C=CCNCCCOc1ccc(Cl)cc1Br	nt	nt	nt	nt	nt	-4
O=C(NCc1ccco1)c1cc2cc3ccc(Cl)cc3nc2o1	67*	11	182	56*	2	-3
O=C1CNC(=S)N1c1nc(-c2ccccc2)cs1	nt	nt	nt	nt	nt	4.8*
Cc1ccc(C2Nc3ccc4ccccc4c3C3=C2C(=O)CC(C)(C)C3)o1 (stereo not given)	2	12	112	1	2	3
Cc1ccc(S(=O)(=O)NC(=O)OC23COCN2COC3)cc1	nt	21	nt	nt	nt	nt
Cc1cc(C)n(-c2nc3c(c(=O)n(Cc4ccc(Cl)c(Cl)c4)c(=O)n3C)n2C)n1	60*[fluorescence artefact?]	15	109	34	-15	nt
Cc1cccc2c3nc4ccccc4nc3n(CCCN3C(=O)c4ccccc4C3=O)c12	nt	nt	nt	nt	nt	5.2*
CCn1c(=NC(=O)c2ccc(N3C(=O)CCC3=O)cc2)sc2c(OC)ccc(OC)c21	33	-124	403*	22	-6	-1
O=C(Cn1nnc(-c2ccccc2NC(=O)c2ccccc2F)n1)NCc1ccco1	29	-3	136	14	15	-4
CN1CCN(c2nc(-c3ccccn3)nc3ccccc23)CC1	-2	-7	92	-16	68*	-3
Cc1nc2cc(-c3cccc(Cl)c3)nn2c(N2CCN(C(=O)c3ccco3)CC2)c1C	12	9	107	6	-8	nt
OC[C@@H](O)[C@@H](O)[C@@H](O)[C@@H](O)c1nc2ccc(Cl)cc2[nH]1	nt	-10	nt	nt	nt	nt
CSc1nc2ccccc2n1Cc1cccc(F)c1	2	7	93	75*[fluorescence artefact?]	nt	-1
CCc1nnc(NC(=O)c2ccc(S(=O)(=O)NCC(C)C)cc2)s1	nt	nt	nt	nt	nt	9.6*
Brc1ccc(-c2nnc(-c3ccc4c(c3)OCO4)o2)o1	14	4	137	3	10	0
NC1(C(=O)NC2(C(=O)O)CCCC2)CCCC1	nt	-6	nt	nt	nt	nt
COc1c([N+](=O)[O-])c(=O)n(-c2ccccc2)c2ccccc12	nt	nt	nt	nt	nt	-2
